# In PubChem BioAssay (NCATS):
# Inconclusive results are not listed. Values without a mark were called inactive. Active and inactive are the calls of the source. The call rests on the fitted dose curve; in most records, active means well fitted curve in the direction sought with a large enough effect; inconclusive means small, poorly fitted or top-dose-only effect, or another doubt; inactive means no such curve, though single readings can be large; an effect the other way counts as inactive or inconclusive.
# Legend:
# [1] = Quantitative High-Throughput drug screen in 47 multiple myeloma cell lines against the NCATS MIPE library collection: KHM11_PLB cell viability assay (AID 1918962); further: nearly all actives have a fitted effect of over 35% in size; further: potency means the concentration at half of the fitted maximal effect
# Method in brief: (§1)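 qHTS of the MIPE 4.0 collection: 500 myeloma cells/well, 48 h drug exposure at 37C in 5% CO2, then CellTiter-Glo for 5 min at room temperature before luminescence reading.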
# [2] = Quantitative High-Throughput drug screen in 47 multiple myeloma cell lines against the NCATS MIPE library collection: JIM3_ECACC cell viability assay (AID 1918963; further: nearly all actives have a fitted effect of over 35% in size; further: potency means the concentration at half of the fitted maximal effect)
# Method in brief: as §1
# [3] = Quantitative High-Throughput drug screen in 47 multiple myeloma cell lines against the NCATS MIPE library collection: INA6_PLB cell viability assay (AID 1918965; further: nearly all actives have a fitted effect of over 55% in size; further: potency means the concentration at half of the fitted maximal effect)
# Method in brief: (§2)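 Luminescent ATP measurement with CellTiter-Glo gives viability, scaled between DMSO-only wells (100%) and media-only wells (0%). Cells, 500 per well, faced library compounds for 48 hours at 37C.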
# [4] = Quantitative High-Throughput drug screen in 47 multiple myeloma cell lines against the NCATS MIPE library collection: JJN3_DSMZ cell viability assay (AID 1918966; further: nearly all actives have a fitted effect of over 50% in size; further: potency means the concentration at half of the fitted maximal effect)
# Method in brief: as §2
# [5] = Quantitative High-Throughput drug screen in 47 multiple myeloma cell lines against the NCATS MIPE library collection: H1112_PLB cell viability assay (AID 1918967; further: nearly all actives have a fitted effect of over 30% in size; further: potency means the concentration at half of the fitted maximal effect)
# Method in brief: as §2
# [6] = Quantitative High-Throughput drug screen in 47 multiple myeloma cell lines against the NCATS MIPE library collection: Karpas25_ECACC cell viability assay (AID 1918968; further: potency means the concentration at half of the fitted maximal effect; nearly all actives have a fitted effect of over 35% in size)
# Method in brief: as §2
# [7] = Quantitative High-Throughput drug screen in 47 multiple myeloma cell lines against the NCATS MIPE library collection: KMS27_JCRB cell viability assay (AID 1918970); further: nearly all actives have a fitted effect of over 30% in size; further: potency means the concentration at half of the fitted maximal effect
# Method in brief: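 CellTiter-Glo luminescence after 48 h drug exposure at 37 °C; 500 cells/well, 1536-well format, pin-tool compound addition; DMSO = 100%, media-only = 0% viability.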
# [8] = Quantitative High-Throughput drug screen in 47 multiple myeloma cell lines against the NCATS MIPE library collection: KMS12BM_JCRB cell viability assay (AID 1918971); further: nearly all actives have a fitted effect of over 35% in size; further: potency means the concentration at half of the fitted maximal effect
# Method in brief: as §2
# [9] = Quantitative High-Throughput drug screen in 47 multiple myeloma cell lines against the NCATS MIPE library collection: KMS20_JCRB cell viability assay (AID 1918973); further: nearly all actives have a fitted effect of over 45% in size; further: potency means the concentration at half of the fitted maximal effect
# Method in brief: as §2
# [10] = Quantitative High-Throughput drug screen in 47 multiple myeloma cell lines against the NCATS MIPE library collection: KMS26_JCRB cell viability assay (AID 1918975); further: nearly all actives have a fitted effect of over 45% in size; further: potency means the concentration at half of the fitted maximal effect
# Method in brief: as §2
# [11] = Quantitative High-Throughput drug screen in 47 multiple myeloma cell lines against the NCATS MIPE library collection: MMM1_PLB cell viability assay (AID 1918976)
# Method in brief: (§3)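 qHTS format: cells plated (500/well), pin-dosed with MIPE 4.0 compounds, kept 48 h at 37 °C. Readout was CellTiter-Glo luminescence, median RLU.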
# [12] = Quantitative High-Throughput drug screen in 47 multiple myeloma cell lines against the NCATS MIPE library collection: MOLP8_DSMZ cell viability assay (AID 1918977); further: nearly all actives have a fitted effect of over 45% in size; further: potency means the concentration at half of the fitted maximal effect
# Method in brief: as §3
# [13] = Quantitative High-Throughput drug screen in 47 multiple myeloma cell lines against the NCATS MIPE library collection: NCIH929_DSMZ cell viability assay (AID 1918978); further: nearly all actives have a fitted effect of over 35% in size; further: potency means the concentration at half of the fitted maximal effect
# Method in brief: as §3
# [14] = Quantitative High-Throughput drug screen in 47 multiple myeloma cell lines against the NCATS MIPE library collection: OCIMY1_PLB cell viability assay (AID 1918979); further: nearly all actives have a fitted effect of over 35% in size; further: potency means the concentration at half of the fitted maximal effect; on viability: series mostly up to about 46 µM
# Method in brief: as §3
# [15] = Quantitative High-Throughput drug screen in 47 multiple myeloma cell lines against the NCATS MIPE library collection: LP1_DSMZ cell viability assay (AID 1918982); further: nearly all actives have a fitted effect of over 35% in size; further: potency means the concentration at half of the fitted maximal effect
# Method in brief: as §3
# [16] = Quantitative High-Throughput drug screen in 47 multiple myeloma cell lines against the NCATS MIPE library collection: JIM1_ECACC cell viability assay (AID 1918964)
# Method in brief: as §2
# [17] = Quantitative High-Throughput drug screen in 47 multiple myeloma cell lines against the NCATS MIPE library collection: MM1S_ATCC cell viability assay (AID 1918980); further: nearly all actives have a fitted effect of over 45% in size; further: potency means the concentration at half of the fitted maximal effect; on viability (% of control): series mostly up to about 46 µM
# Method in brief: as §3
# [18] = Quantitative High-Throughput drug screen in 47 multiple myeloma cell lines against the NCATS MIPE library collection: MM1R_ATCC cell viability assay (AID 1918981); further: nearly all actives have a fitted effect of over 35% in size; further: potency means the concentration at half of the fitted maximal effect
# Method in brief: as §3
# [19] = Quantitative High-Throughput drug screen in 47 multiple myeloma cell lines against the NCATS MIPE library collection: KMS12PE_JCRB cell viability assay (AID 1918972); further: nearly all actives have a fitted effect of over 30% in size; further: potency means the concentration at half of the fitted maximal effect; on viability: series mostly up to about 46 µM
# Method in brief: as §2
compound,measurement,setting,value
CNC(=O)c1c(F)cccc1Nc1nc(Nc2cc3c(cc2OC)CCN3C(=O)CN(C)C)nc2[nH]ccc12,Potency,[1],9350 nM (active)
same,Potency,[2],105 nM (active)
same,Potency,[3],5900 nM (active)
same,Potency,[4],6620 nM (active)
same,Potency,[5],1870 nM (active)
same,Potency,[6],93.5 nM (active)
same,Potency,[7],inactive
same,Potency,[8],14800 nM (active)
same,Potency,[9],118 nM (active)
same,Potency,[10],264 nM (active)
same,Potency,[11],46.9 nM (active)
same,Potency,[12],7430 nM (active)
same,Potency,[13],83.3 nM (active)
same,Potency,[14],372 nM (active)
same,Potency,[15],16600 nM (active)
COc1ccc(CC2c3cc(OC)c(OC)cc3CC[N+]2(C)CCC(=O)OCCCCCOC(=O)CC[N+]2(C)CCc3cc(OC)c(OC)cc3C2Cc2ccc(OC)c(OC)c2)cc1OC (stereo unspecified),"viability, % of DMSO control",[1],95.7% [at 5.15 µM]
same,"viability, percent of control",[2],105% [at 5.15 µM]
same,viability (% of DMSO),[16],83.6% [at 5.15 µM]
same,viability,[5],104% [at 5.15 µM]
same,viability (% of DMSO),[7],108% [at 5.15 µM]
same,"viability, % of DMSO",[8],113% [at 5.15 µM]
same,viability (% of DMSO),[10],102% [at 5.15 µM]
same,viability (% of control),[15],101% [at 5.15 µM]
Cc1cc(CN2CCN(c3c(Br)cnc4nc(-c5ccc(N6CCN(C)CC6)cc5)[nH]c34)CC2)no1,Potency,[1],5260 nM (active)
same,Potency,[2],7430 nM (active)
same,Potency,[3],2640 nM (active)
same,Potency,[4],10500 nM (active)
same,Potency,[6],3320 nM (active)
same,Potency,[7],inactive
same,Potency,[8],18700 nM (active)
same,Potency,[9],2350 nM (active)
same,Potency,[10],7430 nM (active)
same,Potency,[11],23500 nM (active)
same,Potency,[12],7430 nM (active)
same,Potency,[13],2350 nM (active)
same,Potency,[14],14800 nM (active)
same,Potency,[17],5900 nM (active)
same,Potency,[18],13200 nM (active)
same,Potency,[15],26400 nM (active)
C=CC(=O)Nc1cccc(Oc2nc(Nc3ccc(N4CCN(C)CC4)cc3)ncc2Cl)c1,Potency,[1],16600 nM (active)
same,Potency,[2],5900 nM (active)
same,Potency,[3],2960 nM (active)
same,Potency,[4],18700 nM (active)
same,Potency,[5],5900 nM (active)
same,Potency,[7],4690 nM (active)
same,Potency,[19],1870 nM (active)
same,Potency,[9],1870 nM (active)
same,Potency,[10],26400 nM (active)
same,Potency,[11],23500 nM (active)
same,Potency,[13],3720 nM (active)
same,Potency,[14],16600 nM (active)
same,Potency,[17],18700 nM (active)
same,Potency,[18],14800 nM (active)
same,Potency,[15],16600 nM (active)
CN1CCN(Cc2ccc(NC(=O)Nc3ccc(Oc4cc(NC(=O)C5CC5)ncn4)cc3)cc2C(F)(F)F)CC1,Potency,[1],132 nM (active)
same,Potency,[2],148 nM (active)
same,Potency,[3],132 nM (active)
same,Potency,[4],264 nM (active)
same,Potency,[5],148 nM (active)
same,Potency,[8],469 nM (active)
same,Potency,[19],inactive
same,Potency,[9],132 nM (active)
same,Potency,[10],418 nM (active)
same,Potency,[11],372 nM (active)
same,Potency,[12],332 nM (active)
same,Potency,[13],132 nM (active)
same,Potency,[14],1180 nM (active)
same,Potency,[17],332 nM (active)
same,Potency,[18],332 nM (active)
same,Potency,[15],372 nM (active)
CC1(C)O[C@@H]2C[C@@H]3[C@H]4C[C@@H](F)C5=CC(=O)C=C[C@]5(C)[C@@]4(F)[C@@H](O)C[C@]3(C)[C@]2(C(=O)CO)O1,Potency,[1],inactive
same,Potency,[2],inactive
same,Potency,[3],inactive
same,Potency,[4],inactive
same,Potency,[5],inactive
same,Potency,[6],7.4 nM (active)
same,Potency,[8],inactive
same,Potency,[11],10.5 nM (active)
same,Potency,[13],inactive
same,Potency,[14],inactive
same,Potency,[17],11.8 nM (active)
same,Potency,[18],inactive
CCOc1ccccc1OCCNC(C)Cc1ccc(OC)c(S(N)(=O)=O)c1 (stereo unspecified),Potency,[1],inactive
same,Potency,[2],inactive
same,Potency,[16],inactive
same,Potency,[4],inactive
same,Potency,[5],inactive
same,Potency,[7],inactive
same,Potency,[19],inactive
same,Potency,[9],inactive
same,Potency,[10],inactive
same,Potency,[12],inactive
same,Potency,[13],inactive
same,Potency,[14],inactive
same,Potency,[17],inactive
same,Potency,[18],inactive
